Among all 220,000 compounds or so, about 2,000 (0.91%) were called active. Not shown: some 2% with an inconclusive outcome. Only a sample is shown. Entries with a potency or affinity are not part of this list. A number with no mark means an inactive call. No stated cut-off is given here; in the data, inconclusive means inhibition above about 80% without an active follow-up result; inactive means below that; test concentration not stated here.

Experimental findings from PubChem BioAssay AID1626 (SRMLSC, 2009) are described below.

A short description of this test: M. tuberculosis H37Rv growth inhibitors, H37Rv strain (AID 1626).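 Further: bacteria incubated seven days before Alamar blue readout; 0% = bacteria only wells and 100% = bacteria with antibiotic wells.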 The following applies: stronger effect = higher value, concentration not given here.
As usually defined, the inhibition is the relative decrease from the control value, in per cent. For the molecule `CC(=O)NCc1nc2ccccc2n1Cc1ccccc1C`, the inhibition was -1.94%.
Take `CC(=O)NCCc1nc2ccccc2n1Cc1ccccc1`: the inhibition is 2.23%.
In the case of `CC(=O)NCCCc1nc2ccccc2n1Cc1ccccc1C`, the inhibition is -3.1%.
Turning to `CCC(=O)Nc1nonc1-c1nc2ccccc2n1Cc1cccc2ccccc12`, the inhibition was 20.3%.
`CC(=O)Nc1nc2ccccc2n1CCN(C)C`: the inhibition is -1.12%.
`CCn1c(NCc2ccccc2Cl)nc2ccccc21`: the inhibition was 1.72%.
Regarding `CCS(=O)(=O)c1nc2ccccc2n1Cc1ccccc1Cl`, the inhibition was 0.3%.
Regarding `Cc1ccccc1Cn1c(C(C)O)nc2ccccc21` (stereo not drawn), the inhibition is 1.24%.
Consider `Cc1cc(C)c(C(=O)Nc2ccc(Br)c(C(F)(F)F)c2)c(C)c1`, for which the inhibition is 50.8%.
Consider `C=CCN(C(=O)CNC(=O)c1ccco1)C(C(=O)NC1CCCCC1)c1ccccc1` (stereo not drawn), for which the inhibition is -3.02%.
As for `COc1ccc2nc3sc(C(=O)NCCN4CCc5ccccc5C4)cc3cc2c1`, the inhibition is 11.3%.
Turning to `Cn1c(CCNC(=O)OC(C)(C)C)n[nH]c1=S`, the inhibition was -7.46%.
Take `CC12CCC(C(=O)Nc3ccccc3N3CCOCC3)(CC1=O)C2(C)C` (stereo not drawn): the inhibition is -3.66%.
In the case of `COc1cccc(N=Cc2c[nH][nH]c2=O)c1`, the inhibition is -5.96%.
With `O=c1[nH][nH]cc1C=Nc1ccc(Cl)cc1` the figure was 4.25%; with `C/[N+]([O-])=C/c1c(OCc2ccc(Cl)cc2Cl)ccc2ccccc12`, 10.9%; with `Cc1c(C(=O)Nc2ccc(F)cc2)c2ccccn2c1CCc1ccncc1`, 1.73%.
With `Cc1ccc(C)c(Cn2c(=O)n(CCC(=O)NCc3ccco3)c(=O)c3sccc32)c1` the figure was -2.02%; with `O=C1CC(c2ccco2)CC2=C1C(c1ccccc1)n1nc(C(F)(F)F)nc1N2` (stereo not drawn), 2.19%.
Regarding `CCOC(=O)c1sc(NC(=O)COC(=O)CNC(=O)C2CCCCC2)c(C(=O)OCC)c1C`, the inhibition is -1.65%.
With `O=C(COc1nc2ccccc2nc1N1CCOCC1)NC1CCCCC1` the figure was 5.49%; with `CC(=O)Nc1ccc(S(=O)(=O)N2CCN(c3nnnn3-c3ccccc3)CC2)cc1`, -0.88%; with `O=S(=O)(CS(=O)(=O)c1ccc(Cl)cc1)c1ccc(Cl)cc1`, 6.17%.
For `c1ccc(-c2cc(-c3nc(-c4ccccn4)no3)c3ccccc3n2)cc1`, the inhibition is 9.71%.
Regarding `c1ccc(-c2nc(C3CCCCC3)no2)cc1`, the inhibition is 3.47%.
`O=C(CN1CCCCC1)c1ccc(OC(F)F)cc1`: the inhibition is -5.74%.
Consider `c1ccc(N2CCOCC2)c(Nc2nc3ccccc3n3cnnc23)c1`, for which the inhibition was 8.42%.
As for `c1ccc(N2CCCCC2)c(Nc2nc3ccccc3n3cnnc23)c1`, the inhibition is 14.3%.
For the molecule `Nc1cc(OC(=O)c2cccs2)nn1S(=O)(=O)c1ccc(F)cc1`, the inhibition was 5.67%.
With `Cc1ccc(NC(=O)Cn2c(O)c(N=NC(=O)c3cc([N+](=O)[O-])ccc3O)c3ccccc32)cc1` the figure was 45.8%; with `Cc1cc(N2CCN(c3ccccc3)CC2)nc(N)n1`, -2.3%; with `Cc1cc(N2CCN(c3ccccc3)CC2)nc(-c2ccccc2)n1`, -10.3%.
In the case of `Cc1cc(Cl)nc(-n2nc(C)cc2C)n1`, the inhibition was -0.69%.
On to `Cc1cc(C)n(-c2nc3ccccc3nc2N2CCC(C)CC2)n1`, for which the inhibition is 2.59%.
For `O=c1cn[nH]c2ccccc12`, the inhibition was -1.28%.
With `CCOc1cc(/C=N\NC(=O)C2C(=O)NCC2c2ccccc2)ccc1OC` (stereo not drawn), the inhibition was -8.61%.
For the molecule `Cc1c(Br)ccc(NC(=O)CCN2C(=O)C3C4CCC(C4)C3C2=O)c1C` (stereo not drawn), the inhibition was -22.5%.
Regarding `CCOC(=O)c1c(N2C(=O)C3CC(C)=C(C)CC3C2=O)sc(C)c1C` (stereo not drawn), the inhibition was -1.38%.
For `COc1ccc(NC(=O)CNc2cccc(C#N)c2)cc1Cl`, the inhibition is -9.7%.
On to `COc1ccccc1NC(=O)CNc1ccc(F)c(Cl)c1`, for which the inhibition is -4.82%.
The result for `N#Cc1ccccc1NC(=O)CNc1ccc(Cl)c(C(F)(F)F)c1` reads 1.74%.
As for `COc1ccc(NC(=O)CNc2ccc(C#N)cc2)cc1`, the inhibition is -4.76%.
The result for `Cc1noc(C)c1/C=N/Nc1ccccn1` reads -11.2%; that for `COC(=O)c1ccccc1NC(=O)c1sc(N)nc1C`, -3.82%.
For `CCC/C=C1/CCCOC(C(=O)NCc2ccccc2)(C(F)(F)F)C1` (stereo not drawn), the inhibition was -24.5%.
For the molecule `O=C(Nc1ccc(-c2csc(Nc3ccccc3)n2)cc1)c1cccc(C(F)(F)F)c1`, the inhibition was 14.9%.
The result for `O=C(Nc1ccc(-c2csc(Nc3cccc(C(F)(F)F)c3)n2)cc1)c1ccccc1` reads 0.91%; that for `O=C(Nc1cccc(-c2csc(Nc3cccc(C(F)(F)F)c3)n2)c1)c1cc([N+](=O)[O-])cc(C(F)(F)F)c1`, -8.7%.
With `O=C(Nc1ccc(-c2csc(Nc3ccccc3)n2)cc1)c1cc([N+](=O)[O-])cc(C(F)(F)F)c1` the figure was 50.3%.
On to `CCOc1ccccc1N(CC(=O)NCc1ccccc1)C(=O)CCC(=O)Nc1cc(C)ccn1`, for which the inhibition is -1.77%.
On to `Cc1cc(NCCCN2CCOCC2)n2c(nc3ccccc32)c1C#N`, for which the inhibition is -4.69%.
Regarding `CC1=C(C(=O)OC(C)C)C(c2cccs2)n2ncnc2N1` (stereo not drawn), the inhibition was 7.3%.
In the case of `CC(=O)Nc1ccc(C(=O)/C=C/c2ccco2)cc1`, the inhibition was -0.44%.
`O=C(/C=C\c1ccco1)c1ccc(NC(=O)c2ccco2)cc1`: the inhibition is -2.87%.
With `COCCCNC(=S)N(Cc1ccccc1)Cc1nc2ccccc2c(=O)[nH]1` the figure was -7.77%.
The result for `NC(=O)C(=CNc1nc(-c2ccc(Cl)c(Cl)c2)cs1)C(N)=O` reads -3.81%; that for `OC1=C(O)c2nc3cc(C(F)(F)F)ccc3nc21`, -3.35%.
`COc1cccc(NCc2ccc([N+](=O)[O-])s2)c1`: the inhibition is 15.2%.
Regarding `COc1ccc(NCc2ccc([N+](=O)[O-])s2)c(OC)c1`, the inhibition is 79.8%.
With `CCCCNC(=O)c1ccc(NC(=O)C2CCCO2)cc1` (stereo not drawn), the inhibition is 0.89%.
`NC(=O)c1ccc(NC(=O)C2CCCO2)cc1` (stereo not drawn): the inhibition is -8.76%.
For `COC(=O)c1ccc(NC(=O)C2CCCO2)cc1` (stereo not drawn), the inhibition is -10.3%.
`COC(=O)c1ccc(NC(=O)c2ccc(NC(=O)C3CCCO3)cc2)cc1` (stereo not drawn): the inhibition was 10.1%.
Turning to `CCCCNS(=O)(=O)c1ccc(NC(=O)C2CCCO2)cc1` (stereo not drawn), the inhibition was 6.1%.
`CCOC(=O)c1cc(NC(=O)C2CCCO2)cc(C(=O)OCC)c1` (stereo not drawn): the inhibition was 3.41%.
As to `CC(C)COC(=O)c1ccc(NC(=O)C2C3C=CC(C3)C2C(=O)O)cc1` (stereo not drawn), the inhibition is 58.1%.
With `COC(=O)c1ccc(NC(=O)C2C3C=CC(O3)C2C(=O)O)cc1` (stereo not drawn), the inhibition is -12.1%.
For `Cn1ncc(C#N)c1NC(=O)C1CC(c2ccc(Cl)c(Cl)c2)=NO1` (stereo not drawn), the inhibition is -5.17%.
Regarding `COC(=O)c1[nH]c2ccccc2c1NC(=O)CN1CC(C)OC(C)C1` (stereo not drawn), the inhibition is -0.75%.
Regarding `CCOC(=O)N1CCN(C(=O)Cc2ccc(C)cc2)CC1`, the inhibition is -3.57%.
As to `CN(C)C(CNC(=S)Nc1ccccc1Cl)c1cccnc1` (stereo not drawn), the inhibition was 7.94%.
In the case of `CCCCOC(=O)c1ccc(NC(=O)C(=O)NCC2CCCO2)cc1` (stereo not drawn), the inhibition was 34.8%.
With `CCOC(=O)c1ccc(NC(=O)C(=O)NCC2CCCO2)cc1` (stereo not drawn), the inhibition was 65.4%.
For the molecule `COc1ccc(Br)c2oc(S)cc(=O)c12`, the inhibition was -4.76%.
With `CCN(CC)C(=O)C1CCCN(Cc2ccc(F)c(F)c2)C1` (stereo not drawn) the figure was -6.74%.
For the molecule `CCC(CC)C(=O)Nc1ccc([N+](=O)[O-])cn1`, the inhibition is 1.14%.
Regarding `CCCc1nc(SCC(=O)Nc2cc(C)on2)c2c(=O)n(C)c(=O)n(C)c2n1`, the inhibition is 5.55%.
Take `CCCCn1c(/N=C/c2ccc(N(C)C)cc2)nc2ccccc21`: the inhibition was -13.8%.
The result for `Cc1ccc(NCc2nc3ccccc3n2C)cc1` reads 6.89%; that for `Cn1c(CNc2ccccc2)nc2ccccc21`, 5.08%; that for `Cc1cccc(NCc2nc3ccccc3n2C)c1`, -0.92%.
In the case of `Cn1c(Cl)nc2ccccc21`, the inhibition is -1.9%.
Regarding `CN(C)c1ccc(-c2nc3ccccc3n2C)cc1`, the inhibition was -2.73%.
`CC(=O)Nc1nc(=S)n(-c2ccccc2)[nH]1`: the inhibition is -1.91%.
Regarding `COC(=O)C1CCN(C(=O)COC(=O)CC(NC(C)=O)c2ccccc2)CC1` (stereo not drawn), the inhibition was -3.65%.
On to `Fc1cccc2sc(N3CCCCC3)nc12`, for which the inhibition was -9.23%.
Turning to `COc1ccccc1NC(=O)CCc1nc(-c2ccccc2F)no1`, the inhibition was 2%.
For the molecule `O=C(NC1=NC2CCCCC2N1)c1ccccc1` (stereo not drawn), the inhibition was 1.79%.
Consider `Cc1ccc(C2=Nc3ccccc3N=C(c3ccc([N+](=O)[O-])cc3)C2)c(O)c1`, for which the inhibition is 0.53%.
As to `Cc1ccc(O)c(C2=Nc3ccccc3N=C(c3cccc([N+](=O)[O-])c3)C2)c1`, the inhibition is 3.86%.
Consider `CCc1cccc(CC)c1NC(=S)Nc1cccc(Cl)c1Cl`, for which the inhibition was 2.37%.
The result for `CCCn1nc(C(=O)Nc2nc3ccccc3[nH]2)c2ccccc2c1=O` reads 59.6%.
For `CCCCCn1c(=O)c(-c2nc3ccccc3[nH]2)c(O)c2ccccc21`, the inhibition was 52.9%.
The result for `CCn1c(=O)c(-c2nc3ccccc3[nH]2)c(O)c2ccccc21` reads 43.3%; that for `CCn1c(=O)c(C(=O)Nc2ccccn2)c(O)c2ccccc21`, -3.43%; that for `CC1Cc2ccccc2N1C(=O)c1ccc(N2CCCC2)c([N+](=O)[O-])c1` (stereo not drawn), 4.46%.
For the molecule `CCN(C(=O)CSc1nc(-c2ccccc2)c(-c2ccccc2)[nH]1)C1CCS(=O)(=O)C1` (stereo not drawn), the inhibition is 0.12%.
`CSc1ncccc1C(=O)OCC(=O)N(CC(C)C)C1CCS(=O)(=O)C1` (stereo not drawn): the inhibition is -5.78%.
